Reference: PubChem BioAssay (NCATS)
Records with an inconclusive call do not appear. Where a call stands in place of a potency, no number is given. The source made the active and inactive calls. Calls come from the whole dose curve; as a rule, active = well fitted inhibition curve with a large enough effect; inconclusive = small, poorly fitted or top-dose-only effect; inactive = flat fitted curve, though single readings scatter.

What follows are molecules tested on CP256 (assay: qHTS profiling for inhibitors of Plasmodium falciparum proliferation (AID 504749; note: nearly all actives have a fitted effect of over 60% in size)). Settings: P. falciparum in erythrocytes, SYBR Green DNA, 72 h; series mostly up to 28.7 µM.
Summary of the method: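 SYBR Green fluorescence (ex 485 nm, em 535 nm) reports parasite DNA after 72 h compound exposure of infected red cells at 0.3% parasitemia, 2.5% hematocrit; signal normalized to 0.29 uM artemisinin and vehicle wells.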
Potency is the fitted concentration of half-maximal effect.

Question: With `CCCCC[C@H](O)/C=C/[C@H]1[C@H](O)CC(=O)[C@@H]1C/C=C\CCCC(=O)O` as the molecule, how does the Potency read?
Answer: The Potency was “inactive”.

Question: How did the Potency turn out when `O=C(CCCN1CCC(C(=O)c2ccc(F)cc2)CC1)c1ccc(F)cc1` was run?
Answer: Its Potency is “inactive”.

Question: With `C(=C\c1ccncc1)/c1ccccc1` as the molecule, how does the Potency read?
Answer: The Potency was “inactive”.

Question: For `O=C1N=C2SCCN2C(=O)C1Cc1ccc(Cl)cc1` (stereo not drawn), which Potency is on record?
Answer: Its Potency is “inactive”.

Question: `CCCCCCCCCCCC(=O)N(CCO)CCO` was tested. Which Potency did it give?
Answer: Its Potency is “inactive”.

Question: For `Cc1nc(NS(=O)(=O)c2ccc(N)cc2)nc(C)c1Br`, which Potency is on record?
Answer: Its Potency is “inactive”.

Question: With `O=c1[nH]c(=O)n([C@H]2C[C@H](O)[C@@H](CO)O2)cc1/C=C/Br` as the molecule, how does the Potency read?
Answer: Its Potency is “inactive”.

Question: How did the Potency turn out when `CC12CCC(C[N+](C)(CCC[N+](C)(C)C)C1)C2(C)C` (stereo not drawn) was run?
Answer: The Potency was “inactive”.

Question: With `Oc1cccc(O)c1O` as the molecule, how does the Potency read?
Answer: Its Potency is “inactive”.

Question: Which Potency does the source give for `CC(C)NCC(O)COc1ccccc1-n1cccc1` (stereo not drawn) here?
Answer: The Potency was “inactive”.

Question: Which Potency does the source give for `F[Si-2](F)(F)(F)(F)F` here?
Answer: The Potency was “inactive”.

Question: With `CN(Cc1ccccc1)Cc1ccccc1` as the molecule, how does the Potency read?
Answer: The Potency was “inactive”.

Question: Which Potency does the source give for `OCc1ccccc1` here?
Answer: The Potency was 12.6 µM (active).

Question: For `O=[n+]1ccn([O-])c2ccccc21`, which Potency is on record?
Answer: The Potency was “inactive”.

Question: With `OCC(O)CO` as the molecule, how does the Potency read?
Answer: Its Potency is “inactive”.

Question: With `CC(=O)NCCCS(=O)(=O)O` as the molecule, how does the Potency read?
Answer: Its Potency is “inactive”.

Question: How did the Potency turn out when `CCN(CC)CCOc1ccc2nc(N(C)C)sc2c1` was run?
Answer: Its Potency is “inactive”.

Question: With `Cc1cccc(Nc2ncccc2C(=O)O)c1C` as the molecule, how does the Potency read?
Answer: Its Potency is “inactive”.

Question: With `CCCCC(CC)CCC(CC(C)C)OS(=O)(=O)O` (stereo not drawn) as the molecule, how does the Potency read?
Answer: Its Potency is “inactive”.

Question: `C[C@H](N)C(=O)N[C@@H](C)P(=O)(O)O` was tested. Which Potency did it give?
Answer: The Potency was “inactive”.

Question: `CC(=O)Nc1ccc(NC(=S)NC(=O)c2ccc(C(C)(C)C)cc2)cc1` was tested. Which Potency did it give?
Answer: The Potency was “inactive”.

Question: Which Potency does the source give for `CN1CCc2c(c3ccccc3n2Cc2ccccc2)C1` here?
Answer: Its Potency is “inactive”.

Question: `CO/N=C(\C(=O)N[C@@H]1C(=O)N2C(C(=O)[O-])=C(C[n+]3cccc4c3CCC4)CS[C@H]12)c1csc(N)n1` was tested. Which Potency did it give?
Answer: The Potency was “inactive”.
